Assay results from ChEMBL document CHEMBL4513216, “Probing the Open Global Health Chemical Diversity Library for Multistage-Active Starting Points for Next-Generation Antimalarials” (ACS Infect Dis, 2020).
Screen size: about 68,000 compounds; about 2,700 (4%) showed an effect of 50% or more. What follows is part of a selection rich in strong results, with near analogues and random picks from the rest.

system: Plasmodium berghei; assay: Screen against P. berghei liver stage (PbLuc), transformed with Luciferase, at 2uM; format: functional, HepG2; settings: tested at 2 uM

Point of comparison: `Cc1ocnc1C(=O)N1CCC2(CC1)c1nc[nH]c1CCN2CC(C)C`, INHIBITION 52.83%. Against it:
- COCC(c1cccc(C(F)(F)F)c1)N(C)C(=O)c1ccncc1 (stereo unspecified) — lower, 14.82%
- COCC(c1cccc(C(F)(F)F)c1)N(C)C(=O)c1cc(C)no1 (stereo unspecified) — lower, -23.4%
- COCC(c1cccc(C(F)(F)F)c1)N(C)C(=O)c1cc(C)n[nH]1 (stereo unspecified) — lower, 51.21%
- CCn1cc(CNC(=O)c2nn(CC)cc2Br)cn1 — lower, -26.13%
- O=C(NC1CCCN(c2ccccc2Cl)C1)c1nc(=O)[nH][nH]1 (stereo unspecified) — lower, 8.05%
- O=C(NC1CCN(c2ccccc2Br)C1)c1c[nH]nn1 (stereo unspecified) — higher, 53.81%
- O=C(NC1CCCN(c2ccccc2Cl)C1)c1ccc(=O)[nH]n1 (stereo unspecified) — lower, 42.88%
- O=C(NC1CCCN(c2ccccc2Cl)C1)c1c[nH]nn1 (stereo unspecified) — higher, 55.18%
- O=C(NC1CCCN(c2ccc(OC(F)F)cc2)C1)c1c[nH]nn1 (stereo unspecified) — lower, 5.48%
- O=C(NC1CCN(c2ccccc2OC(F)F)C1)c1c[nH]nn1 (stereo unspecified) — lower, 31.3%
- Cc1cc(C)n2c(CCCNS(=O)(=O)c3ccc(F)cc3)nnc2n1 — lower, 6.62%
- CCc1nc(NC2CCCN(C(=O)c3cccs3)C2)c2cnn(C)c2n1 (stereo unspecified) — lower, -33.35%
- CCCN(CCC)C1(Cc2cc(-c3cccc(O)c3)on2)COC1 — lower, 50.72%
- CCN(CC)C1(Cc2cc(-c3cccc(O)c3)on2)COC1 — lower, 10.08%
- Oc1cccc(-c2cc(CC3(N(CC4CC4)CC4CC4)COC3)no2)c1 — lower, -4.2%
- NC1(C(=O)NCCC2CN(Cc3ccco3)CCO2)CCCC1 (stereo unspecified) — lower, 18.98%
- CC(C)(C)c1noc(CCCC(=O)N2CCNC(=O)C2)n1 — lower, -31.79%
- COCCC(=O)N1C[C@@H]2CC[C@H]1CN(C1Cc3ccccc3C1)C2 — lower, 28.97%
- COCCOC(=O)N1C[C@@H]2CC[C@H]1CN(C1Cc3ccccc3C1)C2 — lower, -31.79%
- COCCOCC(=O)N1C[C@@H]2CC[C@H]1CN(C1Cc3ccccc3C1)C2 — higher, 61.82%
- Cc1cc(C)n(C2CCCN(C(=O)c3ccn(C)c(=O)c3)C2)n1 (stereo unspecified) — lower, -42.24%
- O=C(COCCOc1ccccc1)N1CCCC(n2ccnc2)C1 (stereo unspecified) — lower, 29.12%
- O=C(COCC1CC1)N1CCCC(n2cncn2)C1 (stereo unspecified) — higher, 62.46%
- O=C(COCC1CC1)N1CCCC(n2ccnc2)C1 (stereo unspecified) — higher, 67.53%
- Cc1nc(C(=O)N2CCCC(n3cncn3)C2)cs1 (stereo unspecified) — lower, -81.94%
- CC(=O)Nc1nc(C(=O)N2CCCC(n3cncn3)C2)cs1 (stereo unspecified) — higher, 72.31%
- O=C(COCC1CC1)N1CCCC(n2cccn2)C1 (stereo unspecified) — lower, -5.7%
- CC(=O)Nc1nc(C(=O)N2CCCC(n3ccnc3)C2)cs1 (stereo unspecified) — lower, 18.46%
- O=C(COC1CCCCC1)N1CCCC(n2ccnc2)C1 (stereo unspecified) — lower, -0.13%
- O=C(COCc1ccccc1)N1CCCC(n2cncn2)C1 (stereo unspecified) — lower, 24.15%
- Cc1ccccc1CN1CCC(CNc2ncnc3c2CCNCC3)C1 (stereo unspecified) — lower, 32.26%
- c1cnc(N2CCOCC3(CN(Cc4nccs4)CCO3)C2)nc1 (stereo unspecified) — lower, 14.39%
- CCC(C)NC(=O)c1nnn(-c2cccc3c2CCN(C)C3)c1C (stereo unspecified) — lower, -46.36%
- O=C(NCCN1CCCCC1)c1ccoc1 — lower, 6.12%
- COc1ccc(-c2cnc(CN3CCCC3Cn3cccn3)o2)cc1 (stereo unspecified) — lower, -36.73%
- O=C(NC1CCN(c2cccc(OC(F)(F)F)c2)C1=O)C1CC1 (stereo unspecified) — lower, -0.13%
- CS(=O)(=O)CCN(Cc1cccc(O)c1)C1CCC(O)CC1 (stereo unspecified) — lower, 50.4%
- C=C(C)CN(Cc1cccc(O)c1)C1CCC(O)CC1 (stereo unspecified) — lower, 6.55%
- CC(C)OCCN(Cc1cccc(O)c1)C1CCC(O)CC1 (stereo unspecified) — lower, 11.78%
- CSCCC(=O)N1CCC(CCC(=O)NCC2CCCO2)CC1 (stereo unspecified) — lower, 20.71%
- O=C(CNC(=O)c1c(F)cccc1Cl)Nc1ccc(F)cn1 — higher, 67.28%
- Cc1nc(NC(=O)CNC(=O)c2c(F)cccc2Cl)n[nH]1 — lower, 9.5%
- CC(O)(CNC(=O)c1c(F)cccc1Cl)C1CC1 (stereo unspecified) — lower, -21.74%
- CCc1c(C)nc2cc(C3CCN(Cc4cccc(F)c4)C3)nn2c1O (stereo unspecified) — higher, 65.74%
- CCc1c(C)nc2cc(C3CCN(Cc4cccnc4)C3)nn2c1O (stereo unspecified) — lower, 31.56%
- CCc1c(C)nc2cc(C3CCN(Cc4ccc(F)cc4)C3)nn2c1O (stereo unspecified) — lower, 40.31%
- CCc1ccc(CN2CCc3ncnc(N4CCOCC4)c3CC2)o1 — lower, -21.37%
- CN1CCN(C[C@@H]2CN(C(=O)NCC3CCCCC3)C[C@@H]2CO)CC1 — lower, -26.04%
- COc1ccc(CN2CC[C@H]3O[C@@H](C(=O)NCC4CC4)CC[C@H]32)cc1 — lower, 44.4%
- CC(Cn1ccnc1)NC(=O)NCCN1CCCCCC1=O (stereo unspecified) — lower, 17.18%
- CC(Cn1cccn1)NC(=O)NCCc1cccnc1 (stereo unspecified) — lower, 10.53%
- CC(Cn1cccn1)NC(=O)NCc1cccnc1 (stereo unspecified) — higher, 61.3%
- CC(Cn1cccn1)NC(=O)NCCCN1CCCCCC1=O (stereo unspecified) — lower, 48.37%
- CC(Cn1cccn1)NC(=O)NCCN1CCCCCC1=O (stereo unspecified) — lower, 50.03%
- COc1ccc(NC(=O)NC(C)Cn2cccn2)cn1 (stereo unspecified) — lower, -40.27%
- CC(Cn1cccn1)NC(=O)Nc1ccc(N(C)C)nc1 (stereo unspecified) — lower, 5.96%
- Cc1ccc(CNC(=O)NC(C)Cn2cccn2)cn1 (stereo unspecified) — lower, 49.01%
- CCN(CC)c1ccc(NC(=O)NC(C)Cn2cccn2)cn1 (stereo unspecified) — lower, 52.3%
- COc1ccc2c(ccn2CCC(=O)NCc2ccc(C(=O)O)cc2)c1 — lower, 42.94%
- Cc1ccc(C(CCNCCN(C)C)C2CCOC(C)(C)C2)cc1 (stereo unspecified) — lower, 26.52%
- CC(C)CN1CCc2[nH]cnc2C12CCN(C(=O)c1ccnn1C)CC2 — lower, 29.19%
- CC(C)CN1CCc2[nH]cnc2C12CCN(C(=O)c1cccnc1)CC2 — lower, 0.3%
- Cc1cc(C(=O)N2CCC3(CC2)c2nc[nH]c2CCN3CC(C)C)no1 — lower, 37.63%
- CC(C)CN1CCc2[nH]cnc2C12CCN(C(=O)c1ccc[nH]1)CC2 — lower, 22.43%
- CC(C)CN1CCc2[nH]cnc2C12CCN(C(=O)c1cnn(C)c1)CC2 — lower, 51.14%
- CCc1ccc(S(=O)(=O)N2CCCC3(CCCN3S(C)(=O)=O)C2)cc1 (stereo unspecified) — lower, 28.41%
- Cc1cc(C)n(CCNCc2cc(-c3ccccc3)c[nH]c2=O)n1 — lower, 24.26%
- CC1CCc2nn(CCNC(=O)c3cccs3)c(=O)cc2C1 (stereo unspecified) — lower, 28.82%
- CC(C)N1[C@@H](C(=O)NCC2CC2)C[C@@H]2CN(Cc3ccco3)C[C@@H]21 — lower, 28.2%
- Cc1nn(C)c(C)c1C(C)NCc1ccsc1 (stereo unspecified) — lower, 38.83%
- CS(=O)(=O)c1cncnc1C1CCCN(C(=O)Nc2ccc(F)cc2)C1 (stereo unspecified) — lower, -0.7%
- CC(C)N(Cc1ccccn1)C(=O)CCOc1cccc(F)c1 — lower, 5.43%
- Cc1cc(NCC2CCCO2)cc(=O)n1C (stereo unspecified) — lower, -0.15%
- COCCNC(=O)C(C)n1nc(-c2ccco2)cc(N)c1=O (stereo unspecified) — higher, 54.2%
- COCCCNC(=O)C(C)n1nc(-c2ccco2)cc(N)c1=O (stereo unspecified) — lower, -1.32%
- COCCNC(=O)C(C)n1nc(-c2ccc(C)o2)cc(N)c1=O (stereo unspecified) — lower, -21.09%
- CCN1CCC(CNC(=O)C(c2ccccc2F)N(C)C)(N(C)C)CC1 (stereo unspecified) — lower, 46.58%
- O=C(Cc1cccs1)N1CCOCC1c1ccccc1 (stereo unspecified) — lower, -26.81%
- CC(C)n1ccnc1CN1CCCN(C(=O)c2cscn2)CC1 — lower, -28.58%
- CC(C)C(O)CNC(=O)Nc1cccc(-c2nccs2)c1 (stereo unspecified) — lower, -2.23%
- OC1(CN(Cc2cccnc2)C2CCCCC2)CNCCOC1 (stereo unspecified) — higher, 74.3%
- CN(Cc1ccc2nsnc2c1)CC1(O)CNCCOC1 (stereo unspecified) — lower, -1.57%
- OC1(CN2CCC(Oc3cccnc3)CC2)CNCCOC1 (stereo unspecified) — lower, 3.58%
- Cn1cc(CN(C/C=C/c2ccccc2)C2CC2)cn1 — lower, -17.37%
- Cn1cc(CN(CC2(O)CCNC2)C2CCCCC2)cn1 (stereo unspecified) — higher, 60.64%
- Cn1cc(CN(CC2(O)CNCCOC2)C2CCCCC2)cn1 (stereo unspecified) — lower, 0.17%
- CN(C)c1ccc(C(CNS(=O)(=O)c2cccs2)N2CCCC2)cc1 (stereo unspecified) — lower, 14.19%
- COc1cccc(-c2n[nH]cc2-c2nc(CC3CCN(C)CC3)no2)c1 — lower, 38.67%
- Cc1noc(C)c1C(=O)N1CCCC1(C)C(=O)NC1CCCC1 (stereo unspecified) — lower, 11.32%
- O=C(Cc1ccc2c(c1)OCCO2)N1CCCC(n2cccn2)C1 (stereo unspecified) — higher, 56.12%
- O=C(CCc1ccc2c(c1)OCO2)N1CCCC(n2cccn2)C1 (stereo unspecified) — lower, -29.38%
- O=C(Cc1ccc2c(c1)CCO2)N1CCCC(n2cccn2)C1 (stereo unspecified) — lower, 52.52%
- O=C(Cc1ccc2c(c1)CCC2)N1CCCC(n2cccn2)C1 (stereo unspecified) — lower, -0.71%
- Cc1cnn(C2CCCN(C(=O)Cc3ccc4c(c3)CCO4)C2)c1 (stereo unspecified) — lower, 11.95%
- O=C(Cc1ccc2c(c1)OCCO2)N1CCCC(n2cncn2)C1 (stereo unspecified) — lower, -7.15%
- COc1cc(N2CC[C@@H](O)[C@@H]2Cc2cccnc2)ncn1 — lower, 32.21%
- CCCc1nc(C[S+]([O-])Cc2cn3cccc(C)c3n2)no1 (stereo unspecified) — lower, 16.37%
- CCOC(=O)c1nc(CN2CCC(NC(=O)C(C)C)CC2)cs1 — lower, -3.25%
- CCN1CCC2(CCC1=O)CN(c1cnc3ccccc3n1)CCN2C (stereo unspecified) — lower, -40.52%
- CC(C)C[C@@H](CO)n1cc(-c2cncnc2)nn1 — lower, 26.99%
- CC(C)C[C@@H](CO)n1cc(-c2cnc(-c3ccco3)nc2)nn1 — lower, -39.9%
- COc1ccc(-c2cn([C@H](CO)CC(C)C)nn2)cn1 — higher, 79.9%
- O=C1Nc2ccccc2CC12CCCN2Cc1ccc(C(F)(F)F)cc1 (stereo unspecified) — lower, -27.83%
- CC(C)c1cc(C2CCCN2C(=O)c2cn3ccsc3n2)no1 (stereo unspecified) — lower, -46.68%
- COc1ccccc1C1CNCCN1C(=O)c1ccc(F)cc1 (stereo unspecified) — lower, -20.28%
